Test results from ChEMBL document CHEMBL3988442, “University of Dundee, Small-Polar-MMV Screening Library” (2021).
The whole screen tested about 48,000 compounds, of which about 13,000 (27%) showed an effect of 50% or more. This is one part of the list.

What follows are compounds tested on Wolbachia pipientis (assay: Anti-Wolbachia Cell-Based Screen). Conditions: 5 µM.
Assay type: functional
Set-up: scale not given: in the data most compounds retested in dose-response had high values

| SMILES | Percent Effect [%] |
| --- | --- |
| Cc1cccc(C2CCCCN2C(=O)CCCS(C)(=O)=O)c1C (stereo unspecified) | -5.265 |
| O=C(O)c1ccnc(SCc2ccccc2)c1 | 93.4 |
| Cc1cc2c(=O)n3c(nc2s1)CCN(Cc1cnc(C(C)C)nc1)CC3 | -3.495 |
| CC1CN(C)CCN1C(=O)c1cccn1Cc1cccnc1 (stereo unspecified) | 1.342 |
| Cc1ccc(N2CCOC(C)(C(=O)N(C)C)C2)nn1 (stereo unspecified) | 160 |
| NC(=O)CSc1ccccc1NC(=O)C1CCCCC1 | 84.77 |
| CCc1nnc(Nc2cc(C)nc(C3CCN(c4ccncn4)C3)n2)s1 (stereo unspecified) | 171.2 |
| CCN(CC)C(=O)[C@@H]1C[C@@H](NC(=O)c2ccn(C(C)(C)C)c2)CN1C | -2.553 |
| CN(CCCc1cnn(C)c1)C(=O)C1CCOC1 (stereo unspecified) | -24.42 |
| Fc1ccccc1-c1noc2c1CN(CC1CC1)CC2 | -13.76 |
| CCn1ncc2c1CCCC2NCc1csc(COC)n1 (stereo unspecified) | 6.958 |
| COc1cccc(/C=C/CCN2CCC(C(=O)N3CCCC3)CC2)c1 | -5.123 |
| CNc1nc(CS(=O)(=O)c2ccccc2)cs1 | 7.424 |
| Cc1cc(-c2cnc(NC3CCCC3)nc2-c2ccoc2)on1 | 77.66 |
| CC(OCC1CC1)C(=O)N1CCCN(Cc2cnn(C)c2)CC1 (stereo unspecified) | 6.432 |
| CCCN1Cc2ccccc2CC1C(=O)NC (stereo unspecified) | -1.794 |
| O=C(Nc1ccc(-c2nc3c([nH]2)CCNC3)cc1)N1CCCC1 | -0.2771 |
| CCN1N=C(C(=O)N2CCCC(c3noc(C)n3)C2)CCC1=O (stereo unspecified) | -1.234 |

| SMILES | Percent Effect [%] |
| --- | --- |
| Cc1sc2nc(C(F)(F)F)nc(N3CCN(C)CC3)c2c1C | 8.571 |
| Cc1nnsc1C(=O)N1CCCCC1c1cc2nc(C)c(C)c(O)n2n1 (stereo unspecified) | 136.2 |
| CCS(=O)(=O)N1CCc2nc(N3CCOCC3)nc(N(C)C)c2CC1 | -7.887 |
| O=C1CCC(=O)N1CCN1CCC(=Cc2ccccc2)CC1 | -0.4568 |
| COc1cccc(OCc2cc(C(=O)N3CC(O)C3)n[nH]2)c1 | -9.479 |
| O=C(N1CCOCC1)N1CCc2[nH]nc(COc3cccc(Cl)c3)c2C1 | 2.718 |
| CC(C)(C)NC(=O)C1CSCN1S(=O)(=O)c1ccccc1S(C)(=O)=O (stereo unspecified) | 4.107 |
| O=C(O)C(F)(F)F.O=C(O)C(F)(F)F.c1cncc(COCc2nnc3n2CCN(CC2CC2)C3)c1 | -1.478 |
| COc1ccccc1C1(CNc2cn[nH]c(=O)c2Cl)CCOCC1 | -1.761 |
| CC(C)Cc1cc(NC(=O)c2ccc3[nH]nnc3c2)n(C)n1 | -17.03 |
| CC(C)CC(CCO)CNC(=O)N1CCOC2(CCCC2)C1 (stereo unspecified) | 9.888 |
| O=C1CC(N(C(=O)Cc2csc(-c3ccccc3)n2)C2CC2)C(=O)N1 (stereo unspecified) | 1.029 |
| CC(C)(C)c1nc(CN2CCCC(Cn3cncn3)C2)no1 (stereo unspecified) | 114.7 |
| Cc1cnn(C2CCCN(C(=O)CN(C)c3cnccn3)C2)c1 (stereo unspecified) | 6.201 |
| CCc1nc(Cn2c(=O)n(C)c3ccccc32)no1 | -3.957 |
| CC(C)=CCN1CCN(Cc2nc3ccccc3[nH]2)[C@H]2CS(=O)(=O)C[C@H]21 | -9.753 |
| COCCn1c2c(ccc1=O)CCN(C(=O)Cc1cccs1)CC2 | 99.02 |
| CCCN1CCC(c2cc(CCOc3ccc(C(F)(F)F)cc3)[nH]n2)C1 (stereo unspecified) | 115.7 |
